Records with an inconclusive call do not appear. A call without a number means that no potency is given here. The source made the active and inactive calls. The call rests on the fitted dose curve; in most records, active means well fitted curve in the direction sought with a large enough effect; inconclusive means small, poorly fitted or top-dose-only effect, or another doubt; inactive means no such curve, though single readings can be large; an effect the other way counts as inactive or inconclusive.
Potency means the concentration at half of the fitted maximal effect.

For one assay, the target named is Rap guanine nucleotide exchange factor 3 (Homo sapiens) (UniProt O95398). Description: Counterscreen qHTS for antagonist of cAMP-regulated guanine nucleotide exchange factor 3 (EPAC1) (AID 1645888).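 On activity change, negative = inhibition: fluorescence loss as bound BODIPY-GDP is released from Rap1B.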 The settings on record: Rap1B-BODIPY-GDP nucleotide exchange, fluorescence; series mostly up to 154 µM. In a few lines: (§1)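 Rap1B–BODIPY-GDP (250 nM) with 50 uM GDP; compounds pin-transferred to 9.74 nM–152 uM final (activator) or from 7.32 nM upwards (inhibitor). Fluorescence Ex/Em 480/540 nm read at 5 and 30 min, then after adding cAMP or buffer, at room temperature.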
Rap guanine nucleotide exchange factor 3 (Homo sapiens), sequence (O95398 whole entry, looked up): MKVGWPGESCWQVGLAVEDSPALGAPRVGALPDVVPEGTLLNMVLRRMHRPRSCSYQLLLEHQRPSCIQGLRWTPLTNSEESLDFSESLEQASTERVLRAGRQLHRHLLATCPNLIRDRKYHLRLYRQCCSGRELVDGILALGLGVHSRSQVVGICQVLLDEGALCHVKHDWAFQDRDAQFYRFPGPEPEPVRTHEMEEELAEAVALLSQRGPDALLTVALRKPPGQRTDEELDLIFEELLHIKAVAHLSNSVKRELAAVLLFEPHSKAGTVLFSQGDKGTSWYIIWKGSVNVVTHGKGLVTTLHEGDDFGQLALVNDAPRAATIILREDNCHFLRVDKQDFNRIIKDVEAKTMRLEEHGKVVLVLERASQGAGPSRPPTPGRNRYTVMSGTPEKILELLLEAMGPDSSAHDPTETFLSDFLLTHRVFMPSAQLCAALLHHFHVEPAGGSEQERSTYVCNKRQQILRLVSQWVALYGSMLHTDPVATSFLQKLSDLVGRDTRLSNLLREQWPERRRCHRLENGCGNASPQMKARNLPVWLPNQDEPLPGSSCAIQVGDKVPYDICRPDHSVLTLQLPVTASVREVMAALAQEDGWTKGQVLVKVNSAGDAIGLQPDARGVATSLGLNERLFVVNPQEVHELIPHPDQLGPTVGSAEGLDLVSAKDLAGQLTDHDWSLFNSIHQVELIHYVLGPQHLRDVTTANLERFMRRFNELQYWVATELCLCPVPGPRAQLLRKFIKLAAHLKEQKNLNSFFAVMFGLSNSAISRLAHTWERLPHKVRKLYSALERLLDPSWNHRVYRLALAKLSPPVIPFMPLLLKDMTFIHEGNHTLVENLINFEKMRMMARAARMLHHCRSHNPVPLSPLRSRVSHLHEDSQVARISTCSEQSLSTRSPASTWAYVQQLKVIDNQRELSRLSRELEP
(In general: A counterscreen serves to expose hits that act by an unwanted route or on another target.)
In the case of `COc1ccc(C(=O)Nc2nc(-c3ccc(OC)cc3)c(-c3ccc([N+](=O)[O-])cc3)s2)cc1`, the Potency result was “inactive”. Still for that read-out and setting: to `CCN1CCc2c(sc(NC(=O)Nc3ccc(Cl)c(Cl)c3)c2C(N)=O)C1` belongs 100 µM (active). The same measure, in the same setting: with `O=C(NCCOc1ccccc1F)c1ccccc1SCc1ccc(F)cc1` the entry was “inactive”.

In the case of `COc1ccc(C(=O)N(CCc2ccccc2)Cc2cccs2)c(OC)c1`, the Potency result is “inactive”.

Consider `CC(=O)[C@@]1(O)Cc2c(O)c3c(c(O)c2[C@H](O[C@H]2C[C@H](N)[C@H](O)[C@H](C)O2)C1)C(=O)c1ccccc1C3=O`, for which the activity change, negative = inhibition is 128% [at 30.8 µM] (inactive).

With `Oc1ccc(N=Cc2sc3ccccc3c2Cl)cc1`, the Potency entry is “inactive”.

As for `CC(C)CC1=NN2C(=N)/C(=C\c3coc4ccccc4c3=O)C(=O)N=C2S1`, the activity change, negative = inhibition is 51.1% [at 30.8 µM] (inactive). On to `CC(=O)/C(=N\Nc1ccccc1)Sc1cccc2cccnc12`, for which the Potency entry was “inactive”. Still for that read-out and setting: with `Cc1ccc(S(=O)(=O)/N=C2\C=C(NS(=O)(=O)c3ccccc3)C(=O)c3ccccc32)cc1` the entry was “inactive”; with `COc1ccc(-c2csc3nc(C)nc(N4CCCCC4)c23)cc1OC`, “inactive”; with `COc1ccc2c(c1)CCC1C2=NN(/C(C)=C/C(C)=O)C1c1cccc(F)c1` (stereo unspecified), “inactive”.

With `Cc1ccc(-c2nc3ccc(C)cn3c2CC2CCCCC2)cc1`, the Potency entry was “inactive”. Still for that read-out and setting: to `CCOC(=O)c1cc(C)sc1NC(=O)CSC1=NCCS1` belongs “inactive”. On the same count and under the same terms, with `C=Cc1ccc(CC2(C)C(=O)Nc3ccc(-c4cccnc4)cc32)cc1` (stereo unspecified) the entry was “inactive”; with `COc1ccc(C2CC(c3cccs3)=NN2c2ccc(C=O)cc2)cc1` (stereo unspecified), “inactive”. On the same count and under the same terms, to `COC(=O)c1ccc(Cn2nc(-c3cc(C)ccc3C)ccc2=O)cc1` belongs “inactive”; to `COc1ccccc1C(=O)Oc1ccc2c(c1)O/C(=C\c1ccncc1)C2=O`, “inactive”; to `CC[n+]1ccc(/C=C/c2c[nH]c3ccccc23)cc1`, “inactive”.

As for `O=C1CC2(CCN(S(=O)(=O)c3ccccc3F)CC2)Oc2ccccc21`, the Potency result was “inactive”. Still for that read-out and setting: to `CN(C(=O)c1cc2c(cc1Br)OCO2)c1cccc2ccccc12` belongs “inactive”; to `CC1=CC2=NC(=O)/C(=C/c3coc4ccccc4c3=O)C(=N)N2O1`, “inactive”. Still for that read-out and setting: to `COc1ccccc1N1CCN(C(=O)c2ccc(S(=O)(=O)N3CCCC3)cc2)CC1` belongs “inactive”; to `O=S(=O)(c1ccc(Cl)c2ccccc12)N1CCCC1`, “inactive”; to `COc1ccc(-c2nn(-c3ccccc3)cc2/C=C2/SC(=S)N(CCC(=O)O)C2=O)cc1`, “inactive”. Same read-out and setting: with `N#Cc1cc(Br)ccc1N=C1CCCN1c1ccccc1` the entry was “inactive”; with `COC(=O)c1sc(S(=O)(=O)N2CCCCC2C)c(C(=O)OC)c1C` (stereo unspecified), “inactive”; with `CC1CC1c1ccc(/C=C(\C#N)C(=O)Nc2cc(Cl)ccc2Cl)o1` (stereo unspecified), “inactive”. For the compound `CCN1CCN(c2ccc(S(=O)(=O)N3CCCCC3)cc2NC(=O)c2cccc(OC(F)F)c2)CC1`, the Potency result is “inactive”. On to `N=C(N)c1ccc(N=Nc2c(O)ccc3c2[nH]c2ccccc23)cc1`, for which the activity change, negative = inhibition is -5.36% [at 30.8 µM] (inactive). Take `CCCCn1c(=O)[nH]c2nc3cc(N)ccc3nc2c1=O`: the activity change, negative = inhibition is 79.1% [at 30.8 µM] (inactive). On the same count and under the same terms, with `CCN(CC)c1ccc(/C=C/C(=O)c2ccc(Br)cc2)cc1` the figure was 192% [at 30.8 µM] (inactive).

Turning to `Cc1cccc(N2CCN(S(=O)(=O)c3ccc4c(c3)CCN4C(=O)CCC(=O)O)CC2C)c1` (stereo unspecified), the Potency result is “inactive”.

In the case of `CCN1C(=O)C(=CC=CN(C)c2ccccc2)SC1=S`, the activity change, negative = inhibition is 12.2% [at 30.8 µM] (inactive). With `O=C1C=C(c2c(O)ccc3ccccc23)c2ccccc2C1=O`, the Potency result is “inactive”. Still for that read-out and setting: to `COc1ccccc1N1N=C(C(=O)c2ccccc2)C2C(=O)N(c3ccc(Br)cc3)C(=O)C21` (stereo unspecified) belongs “inactive”; to `O=C(NC1CCCC1)c1cccc2c1C(=O)c1ccc(N3CCCCC3)cc1S2(=O)=O`, “inactive”; to `COc1cccc(/C(O)=C/c2nc3ccc(C(=O)NCCc4cccc(C)c4)cc3[nH]c2=O)c1`, “inactive”. Same read-out and setting: to `Brc1ccc(CSc2nccn2-c2ccccc2)cc1` belongs “inactive”; to `N#C/C(=C\c1ccc(Sc2ccc(Cl)cc2)o1)c1nc2ccccc2[nH]1`, “inactive”; to `COc1ccc(NC(=O)NS(=O)(=O)c2ccc(C)cc2)cn1`, “inactive”.

The target is the same in a further assay. Description: Counterscreen qHTS for agonist of cAMP-regulated guanine nucleotide exchange factor 3 (EPAC1) (AID 1645889). Further: nearly all actives have a fitted effect of over 40% in size. The note with it: EPAC1 Rap1B-BODIPY-GDP exchange, fluorescence; series mostly up to 154 µM. In a few lines:
as §1
For `COc1ccc(C(=O)Nc2nc(-c3ccc(OC)cc3)c(-c3ccc([N+](=O)[O-])cc3)s2)cc1`, the Potency was 63.1 µM (active). In the case of `CCN1CCc2c(sc(NC(=O)Nc3ccc(Cl)c(Cl)c3)c2C(N)=O)C1`, the Potency was 112 µM (active). The same measure, in the same setting: to `O=C(NCCOc1ccccc1F)c1ccccc1SCc1ccc(F)cc1` belongs “inactive”; to `COc1ccc(C(=O)N(CCc2ccccc2)Cc2cccs2)c(OC)c1`, “inactive”; to `CC(=O)[C@@]1(O)Cc2c(O)c3c(c(O)c2[C@H](O[C@H]2C[C@H](N)[C@H](O)[C@H](C)O2)C1)C(=O)c1ccccc1C3=O`, 12.6 µM (active).

With `Oc1ccc(N=Cc2sc3ccccc3c2Cl)cc1`, the Potency result was “inactive”. On the same count and under the same terms, to `CC(C)CC1=NN2C(=N)/C(=C\c3coc4ccccc4c3=O)C(=O)N=C2S1` belongs 12.6 µM (active); to `Cc1ccc(S(=O)(=O)/N=C2\C=C(NS(=O)(=O)c3ccccc3)C(=O)c3ccccc32)cc1`, “inactive”. The same measure, in the same setting: with `COc1ccc(C2CC(c3cccs3)=NN2c2ccc(C=O)cc2)cc1` (stereo unspecified) the figure was 44.7 µM (active); with `COC(=O)c1ccc(Cn2nc(-c3cc(C)ccc3C)ccc2=O)cc1`, “inactive”.

With `COc1ccccc1C(=O)Oc1ccc2c(c1)O/C(=C\c1ccncc1)C2=O`, the Potency is 35.5 µM (active).

`CC[n+]1ccc(/C=C/c2c[nH]c3ccccc23)cc1`: the Potency was 44.7 µM (active). The same measure, in the same setting: to `O=C1CC2(CCN(S(=O)(=O)c3ccccc3F)CC2)Oc2ccccc21` belongs 10 µM (active); to `CC1=CC2=NC(=O)/C(=C/c3coc4ccccc4c3=O)C(=N)N2O1`, 39.8 µM (active).

Regarding `COc1ccccc1N1CCN(C(=O)c2ccc(S(=O)(=O)N3CCCC3)cc2)CC1`, the Potency entry was “inactive”. Same read-out and setting: to `O=S(=O)(c1ccc(Cl)c2ccccc12)N1CCCC1` belongs “inactive”; to `N#Cc1cc(Br)ccc1N=C1CCCN1c1ccccc1`, “inactive”; to `COC(=O)c1sc(S(=O)(=O)N2CCCCC2C)c(C(=O)OC)c1C` (stereo unspecified), “inactive”.

As for `CC1CC1c1ccc(/C=C(\C#N)C(=O)Nc2cc(Cl)ccc2Cl)o1` (stereo unspecified), the Potency entry is “inactive”. In the case of `CCN1CCN(c2ccc(S(=O)(=O)N3CCCCC3)cc2NC(=O)c2cccc(OC(F)F)c2)CC1`, the Potency entry was “inactive”.

For `N=C(N)c1ccc(N=Nc2c(O)ccc3c2[nH]c2ccccc23)cc1`, the activation is 33.2% [at 30.8 µM] (inactive). For `CCCCn1c(=O)[nH]c2nc3cc(N)ccc3nc2c1=O`, the Potency is 12.6 µM (active). On the same count and under the same terms, with `CCN(CC)c1ccc(/C=C/C(=O)c2ccc(Br)cc2)cc1` the figure was 14.1 µM (active). Still for that read-out and setting: to `Cc1cccc(N2CCN(S(=O)(=O)c3ccc4c(c3)CCN4C(=O)CCC(=O)O)CC2C)c1` (stereo unspecified) belongs “inactive”; to `CCN1C(=O)C(=CC=CN(C)c2ccccc2)SC1=S`, 11.2 µM (active); to `O=C1C=C(c2c(O)ccc3ccccc23)c2ccccc2C1=O`, 35.5 µM (active). Still for that read-out and setting: with `COc1ccccc1N1N=C(C(=O)c2ccccc2)C2C(=O)N(c3ccc(Br)cc3)C(=O)C21` (stereo unspecified) the figure was 17.8 µM (active). Turning to `O=C(NC1CCCC1)c1cccc2c1C(=O)c1ccc(N3CCCCC3)cc1S2(=O)=O`, the Potency result is “inactive”. Consider `COc1cccc(/C(O)=C/c2nc3ccc(C(=O)NCCc4cccc(C)c4)cc3[nH]c2=O)c1`, for which the Potency entry is “inactive”. In the case of `Brc1ccc(CSc2nccn2-c2ccccc2)cc1`, the Potency was 1.58 µM (active). Same read-out and setting: with `COc1ccc(NC(=O)NS(=O)(=O)c2ccc(C)cc2)cn1` the figure was 63.1 µM (active).

Source of the values: PubChem BioAssay (NCATS).
